Reference: PubChem BioAssay AID1159580 (chemical genetic matrix, 2015)
“And” between values parts separate entries of the source, which are not always exact repeats. Equal entries are not always repeated. The campaign covered roughly 5,500 compounds. About 2,000 (36%) were called active. About 18% were inconclusive and are not listed. Some of the results follow. A number with no mark means an inactive call. No stated cut-off is given here; in the data, active means normalized growth mostly below about 0.91 (no sharp cut-off); inconclusive means no clear call, values can overlap the other calls; inactive means mostly above about 0.92.

Test: chemical genetic growth profiling, strain panel (AID 1159580);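 further: tested at 20 µM; growth read once vehicle control cultures reached saturation at 30 °C; 1 = growth at the plate median or of vehicle wells; lower values mean less growth of the strain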
Settings: S. cerevisiae deletion strains, growth OD

CC(CN1c2ccccc2Sc2ccccc21)N(C)C (configuration not stated)
normalized growth (locus YAL021C, strain ccr4, hits give low values): 0.902 (active) | normalized growth (locus YAL026C, strain drs2, hits give low values): 0.721 (active) | normalized growth (locus YAL030W, strain snc1, hits give low values): 0.973 | normalized growth (locus YAL040C, strain CLN3, hits give low values): 0.985 | normalized growth (locus YBL061C, strain skt5, hits give low values): 0.924 | normalized growth (locus YBR009C, strain hhf1, hits give low values): 0.954 | normalized growth (locus YBR021W, strain FUR4, hits give low values): 0.938 | normalized growth (locus YBR023C, strain chs3, hits give low values): 0.927 | normalized growth (locus YBR171W, strain sec66, hits give low values): 0.988 | normalized growth (locus YBR229C, strain ROT2, hits give low values): 0.95 | normalized growth (locus YBR231C, strain swc5, hits give low values): 0.95 | normalized growth (locus YBR279W, strain paf1, hits give low values): 0.966 | normalized growth (locus YCL011C, strain gbp2, hits give low values): 0.981 | normalized growth (locus YCL016C, strain dcc1, hits give low values): 0.975 | normalized growth (locus YCL061C, strain MRC1 (second series), hits give low values): 0.998 | normalized growth (locus YCL069W, strain vba3, hits give low values): 0.938 | normalized growth (locus YCR088W, strain abp1, hits give low values): 0.988 | normalized growth (locus YDL005C, strain med2, hits give low values): 1 | normalized growth (locus YDL035C, strain GPR1, hits give low values): 0.966 | normalized growth (locus YDL040C, strain nat1, hits give low values): 0.982 | normalized growth (locus YDL074C, strain BRE1, hits give low values): 0.906 | normalized growth (locus YDL101C, strain DUN1, hits give low values): 0.944 | normalized growth (locus YDL134C, strain PPH21, hits give low values): 0.979 | normalized growth (locus YDL185W, strain tfp1, hits give low values): 0.978 | normalized growth (locus YDL192W, strain arf1, hits give low values): 0.982 | normalized growth (locus YDR001C, strain nth1, hits give low values): 0.983 | normalized growth (locus YDR069C, strain doa4, hits give low values): 0.946 | normalized growth (locus YDR101C, strain arx1, hits give low values): 0.914 (active) | normalized growth (locus YDR137W, strain rgp1, hits give low values): 1.25 [resistant] (active) | normalized growth (locus YDR150W, strain NUM1, hits give low values): 0.99 | normalized growth (locus YDR159W, strain sac3, hits give low values): 0.968 | normalized growth (locus YDR162C, strain NBP2, hits give low values): 0.982 | normalized growth (locus YDR195W, strain ref2): 1.14 | normalized growth (locus YDR297W, strain sur2, hits give low values): 0.937 | normalized growth (locus YDR318W, strain mcm21, hits give low values): 0.95 | normalized growth (locus YDR334W, strain swr1, hits give low values): 0.985 | normalized growth (locus YDR335W, strain msn5, hits give low values): 0.94 | normalized growth (locus YDR363W, strain ESC2, hits give low values): 0.993 | normalized growth (locus YDR388W, hits give low values): 0.977 | normalized growth (locus YDR392W, strain spt3, hits give low values): 1.07 | normalized growth (locus YDR502C, strain sam2, hits give low values): 0.948 | normalized growth (locus YEL003W, strain gim4, hits give low values): 0.926 | normalized growth (locus YEL037C, strain rad23, hits give low values): 0.972 | normalized growth (locus YEL061C, strain CIN8 (second series), hits give low values): 0.975 | normalized growth (locus YEL061C, strain CIN8, hits give low values): 0.977 | normalized growth (locus YER002W, strain NOP16, hits give low values): 0.978 | normalized growth (locus YER015W, strain faa2, hits give low values): 0.901 (active) | normalized growth (locus YER016W, strain bim1, hits give low values): 0.988 | normalized growth (locus YER110C, hits give low values): 0.971 | normalized growth (locus YER111C, strain swi4, hits give low values): 0.98 | normalized growth (locus YER155C, strain BEM2 (second series), hits give low values): 0.816 (active) | normalized growth (locus YER155C, strain BEM2, hits give low values): 0.987 | normalized growth (locus YER167W, strain BCK2, hits give low values): 0.986 | normalized growth (locus YFR010W, strain ubp6, hits give low values): 0.88 (active) | normalized growth (locus YGL078C, strain dbp3, hits give low values): 0.972 | normalized growth (locus YGL086W, strain mad1, hits give low values): 0.936 | normalized growth (locus YGL167C, strain pmr1, hits give low values): 0.987 | normalized growth (locus YGL173C, strain kem1, hits give low values): 0.926 | normalized growth (locus YGL227W, strain vid30, hits give low values): 0.974 | normalized growth (locus YGL240W, strain doc1, hits give low values): 0.864 (active) | normalized growth (locus YGL248W, strain PDE1, hits give low values): 0.945 | normalized growth (locus YGL253W, strain hxk2, hits give low values): 0.963 | normalized growth (locus YGR135W, strain pre9, hits give low values): 1 | normalized growth (locus YGR229C, strain SMI1, hits give low values): 0.954 and 0.981 | normalized growth (locus YGR252W, strain gcn5, hits give low values): 0.815 | normalized growth (locus YHR013C, strain ard1, hits give low values): 1.01 | normalized growth (locus YHR027C, strain rpn1, hits give low values): 0.927 | normalized growth (locus YHR030C, strain SLT2, hits give low values): 0.99 and 1.04 | normalized growth (locus YHR079C, strain IRE1 (second series), hits give low values): 0.957 | normalized growth (locus YHR079C, strain IRE1, hits give low values): 1.07 | normalized growth (locus YHR094C, strain hxt1, hits give low values): 0.974 | normalized growth (locus YHR129C, strain ARP1, hits give low values): 0.985 | normalized growth (locus YHR142W, strain chs7, hits give low values): 0.879 | normalized growth (locus YHR200W, strain rpn10, hits give low values): 0.966 | normalized growth (locus YIL066C, strain RNR3, hits give low values): 0.917 | normalized growth (locus YIL073C, strain SPO22, hits give low values): 0.968 | normalized growth (locus YIL125W, strain kgd1, hits give low values): 0.963 | normalized growth (locus YIR030C, strain dcg1, hits give low values): 0.98 | normalized growth (locus YJL092W, strain hpr5, hits give low values): 0.949 | normalized growth (locus YJL095W, strain BCK1 (second series), hits give low values): 0.96 | normalized growth (locus YJL095W, strain BCK1, hits give low values): 0.906 and 1.01 | normalized growth (locus YJL115W, strain asf1, hits give low values): 0.974 | normalized growth (locus YJL129C, strain trk1, hits give low values): 1.02 | normalized growth (locus YJL134W, strain LCB3, hits give low values): 0.984 | normalized growth (locus YJL154C, strain vps35, hits give low values): 0.973 | normalized growth (locus YJL164C, strain tpk1, hits give low values): 0.964 | normalized growth (locus YJL166W, strain qcr8, hits give low values): 0.896 (active) | normalized growth (locus YJL168C, strain set2, hits give low values): 0.983 | normalized growth (locus YJL187C, strain SWE1 (second series), hits give low values): 0.894 | normalized growth (locus YJR043C, strain POL32, hits give low values): 0.968 | normalized growth (locus YJR066W, strain TOR1, hits give low values): 0.972 | normalized growth (locus YJR075W, strain HOC1, hits give low values): 0.981 and 1.01
